In PubChem BioAssay (EPA / NIEHS):
Records with an inconclusive call do not appear. A structure can be active in one record and inactive in another. The source made the active and inactive calls. Rule for the calls, unless noted: active = hit-call score of the fitted dose curve at least 0.9, where 1 is the maximum; inconclusive = response in the unintended direction; inactive = score below 0.9.

What was measured:
[1] = read-out: X-box binding protein 1 (XBP1), XBP1 (gene 7494); experiment: LTEA_HepaRG_XBP1: Life Technologies and Expression Analysis (LTEA) Assay for X-box binding protein 1 (XBP1) using HepaRG (AID 2283540; active = hit-call score of the fitted dose curve at least 0.9, where 1 is the maximum; inactive = score below 0.9); conditions: mRNA level, 48 h; actives raise or lower the signal
Method in brief: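 XBP1 transcript by qRT-PCR (housekeeping-normalized: ACTB, GAPDH, POLR2A) after 48 h chemical treatment of HepaRG cells, 8-point half-log series topping at 100 uM, vehicle 0.5% DMSO. Gain and loss of signal fitted relative to DMSO.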

[2] = LTEA_HepaRG_LDH_cytotoxicity: Cytotoxicity Assessment in the Life Technologies and Expression Analysis (LTEA) Assay (AID 2283563);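 for AC50: LDH activity released into spent culture medium as a marker of cell death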
Method in brief: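 LDH release into culture medium read after 48 h chemical treatment of HepaRG cells. Duplicate wells, eight-point half-log series topping at 100 uM, 0.5% DMSO vehicle and baseline.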

[3] = ATG_XTT_Cytotoxicity: Cytotoxicity Assessment in the Attagene TRANS-FACTORIAL HepG2 Assay (AID 2283584);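 for AC50: cells exposed to compound for 24 h before reading; active means loss of viability signal versus DMSO baseline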
Method in brief: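 Viability endpoint from XTT after 24 h chemical exposure of reporter-transfected human HepG2 liver cells; signal loss fitted relative to DMSO negative control.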

[4] = target: Cellular tumor antigen p53 (Homo sapiens) (UniProt P04637); experiment: TOX21_p53_BLA_p2_ratio: Tox21 HCT-116 p53 Agonism Beta-lactamase Assay, Ratio, Phase 2 (AID 2283592)
Method in brief: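 Read-out is the blue/green (460/530 nm, 405 nm excitation) ratio after 2 h CCF4-AM loading, fitted as gain versus DMSO. Compounds, pinned at 217-fold dilution from DMSO stocks, stayed 16 h on HCT-116 beta-lactamase reporter cells seeded 5 h earlier.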

[5] = TOX21_p53_BLA_p3_viability: Viability Assessment in the Tox21 HCT-116 p53 Agonism Beta-lactamase Assay, Phase 3 (AID 2283593);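 note: cells exposed to compound for 16 h before reading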
Method in brief: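 Cellular ATP was quantified by CellTiter-Glo luminescence, read after 30 min at room temperature. Beforehand, HCT116 cells (4000/well) received compound 5 h post-seeding, 217-fold diluted from DMSO, then incubated 16 h at 37C.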

[6] = TOX21_p53_BLA_p4_viability: Viability Assessment in the Tox21 HCT-116 p53 Agonism Beta-lactamase Assay, Phase 4 (AID 2283597);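 note: hits lower the luminescence signal meaning cytotoxicity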
Method in brief: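 Cytotoxicity as reduced cellular ATP (CellTiter-Glo luminescence, 30 min room temperature), measured in the same wells following the CCF4 FRET p53 reading. Human HCT-116 cells received compounds in DMSO (217-fold dilution) for 16 h.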

[7] = target: Cellular tumor antigen p53 (Homo sapiens) (UniProt P04637); experiment: TOX21_p53_BLA_p5_ratio: Tox21 HCT-116 p53 Agonism Beta-lactamase Assay, Ratio, Phase 5 (AID 2283599)
Method in brief: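 Beta-lactamase reporter ratio (blue 460 nm over green 530 nm, 405 nm excitation) after 2 h CCF4-AM loading, in HCT-116 cells exposed 16 h at 37 C to compounds pinned at 217-fold dilution. Increases relative to DMSO baseline scored.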

[8] = TOX21_p53_BLA_p5_viability: Viability Assessment in the Tox21 HCT-116 p53 Agonism Beta-lactamase Assay, Phase 5 (AID 2283600)
Method in brief: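 Viability came from CellTiter-Glo ATP luminescence, read after 30 min at room temperature. Before this, HCT-116 p53-bla cells (4000/well) had 16 hours of compound exposure at 37C, with DMSO stocks diluted 217-fold on transfer.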

[9] = target: Cellular tumor antigen p53 (Homo sapiens) (UniProt P04637); experiment: TOX21_p53_BLA_p4_ratio: Tox21 HCT-116 p53 Agonism Beta-lactamase Assay, Ratio, Phase 4 (AID 2283601)
Method in brief: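 Signal is the blue/green (460nm/530nm) ratio of cleaved versus uncleaved CCF4-AM substrate, read after 2 h substrate loading. Cells were HCT116 carrying the p53-responsive beta-lactamase reporter, dosed 16 h at 37C, 5% CO2; CellTiter-Glo measured in parallel.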

[10] = Tanguay_ZF_120hpf_MORT_legacy: (Legacy) Oregon State University Tanguay Lab 120 Hour Post-fertilization zebrafish Assay for Mortality (AID 2283633);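 for AC50: fitted as increase in binary mortality versus DMSO negative control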
Method in brief: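 Static waterborne exposure from 6 to 120 hpf at 28C of single dechorionated wild-type (5D) embryos per well, 0.64% DMSO final. Death recorded present/absent by brightfield at 24 and 120 hpf.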

[11] = Tanguay_ZF_120hpf_YSE_legacy: (Legacy) Oregon State University Tanguay Lab 120 Hour Post-fertilization zebrafish Assay for Yolk Sac Edema (AID 2283634)
Method in brief: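 Presence or absence of yolk sac edema was recorded at 120 hpf in surviving larvae. These were wild-type Tropical 5D embryos, chorion removed at 4 hpf, held in static exposure at 28C from 6 hpf with 0.64% DMSO vehicle.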

[12] = Tanguay_ZF_120hpf_AXIS_legacy: (Legacy) Oregon State University Tanguay Lab 120 Hour Post-fertilization zebrafish Assay for Body Axis Malformation (AID 2283635);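 for AC50: potency for an increased fraction of larvae scored with body axis malformation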
Method in brief: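 Binary scoring of axis defects at 120 hpf under brightfield, fitted positive versus DMSO. Tropical 5D embryos, chorion removed by pronase at 4 hpf, were singly exposed in sealed, dark plates at 28C from 6 hpf; DMSO 0.64% final.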

[13] = Tanguay_ZF_120hpf_EYE_legacy: (Legacy) Oregon State University Tanguay Lab 120 Hour Post-fertilization zebrafish Assay for Eye Malformation (AID 2283636);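 note: binary presence or absence of eye malformation scored by brightfield in 120 hpf larvae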
Method in brief: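 Binary brightfield scoring of eye defects at 120 hpf after static exposure from 6 hpf of single pronase-dechorionated wild-type embryos (28C, 0.64% DMSO). Non-mortality endpoints omitted where embryos died; fit vs DMSO.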

[14] = Tanguay_ZF_120hpf_SNOU_legacy: (Legacy) Oregon State University Tanguay Lab 120 Hour Post-fertilization zebrafish Assay for Snout Malformation (AID 2283637)
Method in brief: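 Binary snout-malformation call at 120 hpf in wild-type 5D embryos, chorion removed by pronase, under static exposure from 6 hpf at 28C (0.64% DMSO). Embryos dying by 24 or 120 hpf excluded.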

[15] = Tanguay_ZF_120hpf_OTIC_legacy: (Legacy) Oregon State University Tanguay Lab 120 Hour Post-fertilization zebrafish Assay for Otic Vesicle Malformation (AID 2283639)
Method in brief: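 Wild-type zebrafish larvae, whole-embryo exposure from early stage to 120 hpf at 28C. Binary brightfield scoring of otic vesicle morphology, fitted in the positive direction against the DMSO baseline.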

[16] = Tanguay_ZF_120hpf_PE_legacy: (Legacy) Oregon State University Tanguay Lab 120 Hour Post-fertilization zebrafish Assay for Pericardial Edema (AID 2283640);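 for AC50: potency for increased incidence of pericardial edema versus DMSO baseline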
Method in brief: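 Scoring was binary, by brightfield microscopy at 120 hpf, and skipped where mortality occurred. Wild-type embryos were kept under sealed, foil-covered static exposure at 28C in 0.64% (vol/vol) DMSO.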

[17] = Tanguay_ZF_120hpf_SOMI_legacy: (Legacy) Oregon State University Tanguay Lab 120 Hour Post-fertilization zebrafish Assay for Somite Malformation (AID 2283647)
Method in brief: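 Binary somite-defect scoring at 120 hpf, omitted for embryos that died, in wild-type (Tropical 5D) zebrafish with chorion removed by pronase at 4 hpf; static exposure began 6 hpf, single embryos per well, 28C, 0.64% DMSO; fitted positive versus DMSO.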

[18] = Tanguay_ZF_120hpf_PFIN_legacy: (Legacy) Oregon State University Tanguay Lab 120 Hour Post-fertilization zebrafish Assay for Pectoral Fin Malformation (AID 2283648);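 note: each larva judged yes or no for fin defect by brightfield with dead larvae skipped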
Method in brief: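 Pectoral fin malformation was recorded as a binary endpoint at 120 hpf in wild-type Tropical 5D larvae, which had been dechorionated and exposed statically from 6 hpf at 28C in 0.64% DMSO. Dead embryos were excluded.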

[19] = target: Cellular tumor antigen p53 (Homo sapiens) (UniProt P04637); experiment: TOX21_p53_BLA_p3_ratio: Tox21 HCT-116 p53 Agonism Beta-lactamase Assay, Ratio, Phase 3 (AID 2283596)
Method in brief: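 Cells were seeded at 4000/well, rested 5 h at 37C, then dosed with DMSO compound solutions (217-fold dilution) for 16 h. CCF4-AM substrate was loaded for 2 h at room temperature, and the 460/530 nm emission ratio was fitted for gain of signal versus DMSO.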

[20] = TOX21_p53_BLA_p2_viability: Viability Assessment in the Tox21 HCT-116 p53 Agonism Beta-lactamase Assay, Phase 2 (AID 2283591);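 note: compound exposure lasted 16 h at 37 °C; actives lower the ATP signal meaning cytotoxicity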
Method in brief: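 Cytotoxicity readout: CellTiter-Glo ATP luminescence, 30 min at room temperature, after the beta-lactamase read. Cells were HCT116 exposed 16 h at 37C to compounds pin-transferred at 217-fold dilution from DMSO stocks.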

Sequence of Cellular tumor antigen p53 (Homo sapiens) (P04637 whole entry, looked up): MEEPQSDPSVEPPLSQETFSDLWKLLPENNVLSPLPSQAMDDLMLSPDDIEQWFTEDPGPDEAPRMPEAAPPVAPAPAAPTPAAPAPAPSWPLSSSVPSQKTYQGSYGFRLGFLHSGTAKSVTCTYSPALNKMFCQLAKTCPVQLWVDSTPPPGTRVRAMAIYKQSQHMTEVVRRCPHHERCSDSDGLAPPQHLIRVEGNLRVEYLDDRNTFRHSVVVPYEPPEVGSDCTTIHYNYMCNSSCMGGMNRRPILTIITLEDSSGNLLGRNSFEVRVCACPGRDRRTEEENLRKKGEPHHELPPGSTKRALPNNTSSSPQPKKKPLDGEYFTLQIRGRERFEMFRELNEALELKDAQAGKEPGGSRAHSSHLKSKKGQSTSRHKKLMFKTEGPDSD

## CCOP(=S)(OCC)SCSP(=S)(OCC)OCC
[1]
  AC50: 0.245 µM (active)
[2]
  outcome: inactive
[3]
  outcome: inactive
[4]
  outcome: inactive
[5]
  outcome: inactive
[6]
  outcome: inactive
[7]
  outcome: inactive
[8]
  outcome: inactive
[9]
  outcome: inactive
[10]
  outcome: inactive
[11]
  outcome: inactive
[12]
  outcome: inactive
[13]
  outcome: inactive
[14]
  outcome: inactive
[15]
  outcome: inactive
[16]
  outcome: inactive
[17]
  outcome: inactive
[18]
  outcome: inactive

## O=c1[nH]c(=O)[nH]c(=O)[nH]1
[1]
  outcome: inactive
[2]
  outcome: inactive
[3]
  outcome: inactive
[4]
  outcome: inactive
[5]
  outcome: inactive
[19]
  outcome: inactive
[6]
  outcome: inactive
[7]
  outcome: inactive
[9]
  outcome: inactive
[10]
  outcome: inactive
[11]
  outcome: inactive
[12]
  outcome: inactive
[13]
  outcome: inactive
[14]
  outcome: inactive
[15]
  outcome: inactive
[16]
  outcome: inactive
[17]
  outcome: inactive
[18]
  outcome: inactive

## C[C@@H]1C[C@@H]([C@H](O)CC2CC(=O)NC(=O)C2)C(=O)[C@@H](C)C1
[1]
  AC50: 16.7 µM (active)
[2]
  AC50: 45.1 µM (active)
[3]
  outcome: inactive
[20]
  outcome: inactive
[5]
  outcome: inactive
[19]
  outcome: inactive
[6]
  AC50: 1.92 µM (active)
  outcome: inactive
[7]
  outcome: inactive
[8]
  outcome: inactive
[9]
  outcome: inactive
[10]
  AC50: 43.2 µM (active)
[11]
  outcome: inactive
[12]
  outcome: inactive
[13]
  outcome: inactive
[15]
  outcome: inactive
[16]
  outcome: inactive
[17]
  outcome: inactive

## CCC(=O)C(CC(C)N(C)C)(c1ccccc1)c1ccccc1 (configuration not stated)
[1]
  outcome: inactive
[2]
  outcome: inactive
[3]
  outcome: inactive
[4]
  outcome: inactive
[19]
  outcome: inactive
[9]
  outcome: inactive
[10]
  outcome: inactive
[12]
  AC50: 31.3 µM (active)
[13]
  outcome: inactive
[14]
  AC50: 29.1 µM (active)
[15]
  outcome: inactive
[16]
  AC50: 7.24 µM (active)
[17]
  outcome: inactive
[18]
  outcome: inactive

## C=C(C)C(=O)[O][Sn]([CH2]CCC)([CH2]CCC)[CH2]CCC
[1]
  outcome: inactive
[2]
  AC50: 4.2 µM (active)
[3]
  AC50: 2.32 µM (active)
[20]
  AC50: 1.88 µM (active)
[4]
  AC50: 41.1 µM (active)
[5]
  AC50: 1.18 µM (active)
[19]
  AC50: 17.5 µM (active)
[6]
  AC50: 1.5 µM (active)
[8]
  AC50: 1.74 µM (active)
[9]
  AC50: 28.7 µM (active)
[10]
  AC50: 1.77 µM (active)
[11]
  outcome: inactive
[12]
  outcome: inactive
[13]
  outcome: inactive
[14]
  outcome: inactive
[15]
  outcome: inactive
[16]
  outcome: inactive
[17]
  outcome: inactive
[18]
  outcome: inactive

## Oc1cccc2cccnc12
[1]
  outcome: inactive
[2]
  outcome: inactive
[3]
  outcome: inactive
[20]
  outcome: inactive
[5]
  outcome: inactive
[6]
  outcome: inactive
[8]
  outcome: inactive
[10]
  AC50: 27.2 µM (active)
[11]
  outcome: inactive
[12]
  outcome: inactive
[14]
  outcome: inactive
[15]
  outcome: inactive
[16]
  outcome: inactive
[17]
  outcome: inactive
[18]
  outcome: inactive
